# According to PubChem BioAssay (EPA / NIEHS):
# Records with an inconclusive call do not appear. Activity calls are given as the source filed them. The calls were made as follows, unless noted: active = hit-call score of the fitted dose curve at least 0.9, where 1 is the maximum; inconclusive = response in the unintended direction; inactive = score below 0.9.
# Tests used:
# [1] = target: human Thyroid hormone Receptor alpha (TRa), THRA (gene 7067) (UniProt P10827); test: ATG_hTRa_XSP2: Attagene TRANS-FACTORIAL Multi-Species (XSP2) HepG2 Assay for human Thyroid hormone Receptor alpha (TRa) (AID 2283838)
# Chain of human Thyroid hormone Receptor alpha (TRa), THRA (gene 7067) (P10827 whole entry, looked up, the tested form may be a part): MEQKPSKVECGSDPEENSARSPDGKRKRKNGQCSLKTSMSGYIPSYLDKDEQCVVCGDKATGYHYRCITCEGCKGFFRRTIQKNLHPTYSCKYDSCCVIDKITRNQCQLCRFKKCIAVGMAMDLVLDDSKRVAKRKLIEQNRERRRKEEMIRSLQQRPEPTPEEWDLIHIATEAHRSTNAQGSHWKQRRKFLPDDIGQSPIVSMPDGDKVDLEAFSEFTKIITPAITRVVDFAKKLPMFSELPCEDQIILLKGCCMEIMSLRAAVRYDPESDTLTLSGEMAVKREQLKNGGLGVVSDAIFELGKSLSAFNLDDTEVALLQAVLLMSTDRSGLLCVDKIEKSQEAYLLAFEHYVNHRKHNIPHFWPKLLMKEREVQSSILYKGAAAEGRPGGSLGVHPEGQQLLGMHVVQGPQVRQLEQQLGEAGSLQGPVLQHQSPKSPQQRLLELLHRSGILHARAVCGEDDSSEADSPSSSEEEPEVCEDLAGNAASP
# In short: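 Gain-of-signal in reporter mRNA, relative to DMSO, after 24 h dosing of transfected HepG2; quantitation by RT-PCR fragment analysis on capillary electrophoresis.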
# [2] = target: human Thyroid hormone Receptor beta (TRb), THRB (gene 7068) (UniProt P10828); test: ATG_hTRb_XSP2: Attagene TRANS-FACTORIAL Multi-Species (XSP2) HepG2 Assay for human Thyroid hormone Receptor beta (TRb) (AID 2283840);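 also: actives raise reporter mRNA so potency reflects agonist-like gain of signal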
# Chain of human Thyroid hormone Receptor beta (TRb), THRB (gene 7068) (P10828 whole entry, looked up, the tested form may be a part): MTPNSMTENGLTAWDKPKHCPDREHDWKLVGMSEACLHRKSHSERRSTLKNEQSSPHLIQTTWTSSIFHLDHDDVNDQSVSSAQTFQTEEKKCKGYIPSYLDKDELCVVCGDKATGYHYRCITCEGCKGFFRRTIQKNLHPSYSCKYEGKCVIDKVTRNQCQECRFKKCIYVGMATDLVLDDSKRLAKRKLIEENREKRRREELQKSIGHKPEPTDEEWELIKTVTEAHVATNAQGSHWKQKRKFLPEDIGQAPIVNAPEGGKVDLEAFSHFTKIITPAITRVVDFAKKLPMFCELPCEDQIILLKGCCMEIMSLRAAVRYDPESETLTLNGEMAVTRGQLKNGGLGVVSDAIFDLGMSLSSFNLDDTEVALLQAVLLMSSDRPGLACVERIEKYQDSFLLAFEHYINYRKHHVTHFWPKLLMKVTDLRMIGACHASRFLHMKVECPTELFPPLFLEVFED
# In short: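 HepG2 cells were transiently transfected with GAL4-UAS multiplexed reporter units expressing chimeric NR-Gal4 proteins, dosed 24 h; reporter mRNA was quantified by RT-PCR, fluorescent labeling, HpaI digestion and capillary electrophoresis, fitted for gain of signal versus DMSO.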
# [3] = system: Sodium/Iodide Symporter (NIS), SLC5A5 (gene 6528); test: CPHEA_Stoker_NIS_Inhibition_RAIU: CPHEA's Radioactive Iodide Uptake (RAIU) Assay for Sodium/Iodide Symporter (NIS) Inhibition, Stoker and Laws Labs (AID 2283841)
# In short: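 Iodide uptake read as CPM of intracellular 125I (final 329 pM) after 2 h room-temperature exposure in HEPES-buffered HBSS, pH 7.4. Human NIS-expressing HEK293T cells; six concentrations 0.001–100 uM, 0.5% DMSO, normalised to DMSO wells.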
# [4] = CPHEA_Stoker_NIS_Cytotoxicity: Cytotoxicity Assessment for CPHEA's Radioactive Iodide Uptake (RAIU) Assay for Sodium/Iodide Symporter (NIS) Inhibition, Stoker and Laws Labs (AID 2283897);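 as to AC50: active means loss of ATP signal versus DMSO meaning cytotoxicity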
# In short: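 CellTiter-Glo ATP luminescence gauged viability in HEK293T cells expressing human NIS after 2 h chemical exposure. Concentrations ran 0.001–100 uM in 0.5% DMSO; DMSO served as baseline for the loss-of-signal fit.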
# [5] = CEETOX_H295R_OHPREG_noMTC: CeeTox H295R High-throughput Steroidogenesis Assay for OH-Pregnenolone (OHPREG), maximum tolerated concentration (MTC) filtered results only (AID 2283912; active = hit-call score of the fitted dose curve at least 0.9, where 1 is the maximum; inactive = score below 0.9); details: actives raise or lower the signal
# In short: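 Readout is HPLC-MS/MS quantification of 17alpha-hydroxypregnenolone released by forskolin-stimulated H295R cells over 48 h of chemical exposure, DMSO as baseline.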
# [6] = CEETOX_H295R_OHPROG_noMTC: CeeTox H295R High-throughput Steroidogenesis Assay for OH-Progesterone (OHPROG), maximum tolerated concentration (MTC) filtered results only (AID 2283914; active = hit-call score of the fitted dose curve at least 0.9, where 1 is the maximum; inactive = score below 0.9); details: actives raise or lower the signal
# In short: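 Analysis uses all tested concentrations, without maximum-tolerated-concentration screening by MTT. H295R cells, forskolin-primed (10 uM, 48 h), receive chemical for 48 h; hormone in medium measured by HPLC-MS/MS, with bidirectional curve fitting against DMSO.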
# [7] = CEETOX_H295R_ANDR_noMTC: CeeTox H295R High-throughput Steroidogenesis Assay for Androstenedione (ANDR), maximum tolerated concentration (MTC) filtered results only (AID 2283915; active = hit-call score of the fitted dose curve at least 0.9, where 1 is the maximum; inactive = score below 0.9); details: actives raise or lower the signal
# Experimental: CEETOX_H295R is a cell-based, multiplexed-readout assay that uses H295R, a human adrenal gland cell line, with measurements taken at 48 hours after chemical dosing in a 96-well plate.CEETOX_H295R_ANDR_noMTC is one of 12 assay component(s) measured or calculated from the CEETOX_H295R assay (11 hormones and 1 viability assay). It is designed to make measurements of hormone induction, a form of inducible reporter, as detected with absorbance signals by HPLC-MS-MS technology. The concentrations for these components have not been pre-filtered for the maximum tolerated concentration (MTC) based on the MTT assay (_noMTC).Data from the assay component CEETOX_H295R_ANDR_noMTC was analyzed into 1 assay endpoint. This assay endpoint, CEETOX_H295R_ANDR_noMTC, was analyzed with bidirectional fitting relative to DMSO as the negative control and baseline of activity. […]
# Cell culture and media preparation procedures were conducted in accordance with OECD Test No. 456 guidelines, with minor modifications. […] For steroid quantification, media samples were shipped to OpAns, LLC (Durham, NC) on dry ice, and samples were thawed to room temperature prior to liquid-liquid extraction. […] Steroid hormones were separated by HPLC, eluted using a reverse phase C18 gradient with electrospray positive ionization, followed by quantification by tandem mass spectrometry (MS/MS). Data were acquired on a MassHunter Workstation Acquisition version B03.01 (Agilent Technologies, Inc.) and processed using MassHunter Quantitative Analysis for QQQ. Accuracy was determined for each hormone analyte from 3 standards to determine upper and lower limits of quantification (ULOQ and LLOQ, respectively) using a 7-point standard curve. Precision and accuracy of the extraction and quantification methods were calculated as the percent relative standard deviation (%RSD) of the spiked standards and percent spiked standard recovered, respectively. […] Test medium was removed following chemical exposure, and cell viability was evaluated in the same wells by MTT. […]
# [8] = CEETOX_H295R_11DCORT_noMTC: CeeTox H295R High-throughput Steroidogenesis Assay for 11-Deoxycortisol (11DCORT), maximum tolerated concentration (MTC) filtered results only (AID 2283911; active = hit-call score of the fitted dose curve at least 0.9, where 1 is the maximum; inactive = score below 0.9); details: actives raise or lower the signal
# In short: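 HPLC-MS/MS read-out of 11-deoxycortisol after MTBE extraction of H295R medium. Cells: forskolin 10 uM pre-stimulation 48 h, chemical 48 h, 0.1% DMSO final. Bidirectional fit vs DMSO baseline; no MTC filtering.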
# [9] = CEETOX_H295R_CORTISOL_noMTC: CeeTox H295R High-throughput Steroidogenesis Assay for Cortisol, maximum tolerated concentration (MTC) filtered results only (AID 2283916; active = hit-call score of the fitted dose curve at least 0.9, where 1 is the maximum; inactive = score below 0.9); details: actives raise or lower the signal
# In short: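 H295R adrenal cells were pre-stimulated 48 h with 10 uM forskolin, then exposed 48 h to test chemical in 0.1% DMSO. Medium cortisol was measured by MTBE extraction and HPLC-MS/MS; bidirectional fit versus DMSO, concentrations not MTC-filtered.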
smiles,measurement,setting,value
C[C@H]1CCCC(=O)CCC/C=C/c2cc(O)cc(O)c2C(=O)O1,outcome,[1],inactive
same,outcome,[2],inactive
same,outcome,[3],inactive
same,AC50,[4],83.8 µM (active)
same,outcome,[5],inactive
same,AC50,[6],2.3 µM (active)
same,AC50,[7],77.4 µM (active)
O=C(Nc1ccc2[nH]ccc2c1)c1cc2cc(F)ccc2n1Cc1cccc(F)c1,outcome,[3],inactive
same,outcome,[4],inactive
O=C1C(Cl)=C(Cl)C(=O)c2ccccc21,AC50,[3],9.92 µM (active)
same,AC50,[4],50 µM (active)
c1cc[c]([Hg][c]2ccccc2)cc1,outcome,[3],inactive
same,outcome,[4],inactive
same,AC50,[8],53.6 µM (active)
same,AC50,[5],27.1 µM (active)
same,AC50,[6],32 µM (active)
same,AC50,[7],50 µM (active)
same,AC50,[9],36.9 µM (active)
CCOP(=S)(OCC)SCSP(=S)(OCC)OCC,outcome,[3],inactive
same,outcome,[4],inactive
Cn1sc(Cl)cc1=O,outcome,[3],inactive
same,outcome,[4],inactive
same,outcome,[8],inactive
same,outcome,[5],inactive
same,outcome,[6],inactive
same,outcome,[9],inactive
Cc1ccccc1C(=O)Nc1cccc(OC(C)C)c1,outcome,[3],inactive
same,outcome,[4],inactive
COP(=S)(OC)Oc1ccc(Sc2ccc(OP(=S)(OC)OC)cc2)cc1,outcome,[3],inactive
same,outcome,[4],inactive
O=C(NCO)NCO,outcome,[3],inactive
same,outcome,[4],inactive
O=C(O)C(F)(F)C(F)(F)C(F)(F)C(F)(F)C(F)(F)C(F)(F)F,outcome,[3],inactive
same,outcome,[4],inactive
O=C/C=C/c1ccccc1,outcome,[3],inactive
same,outcome,[4],inactive
CC(=O)c1cc(C(C)(C)C)cc2c1CCC2(C)C,outcome,[3],inactive
same,outcome,[4],inactive
CC(=O)[O][Hg][c]1ccccc1,AC50,[3],50 µM (active)
same,AC50,[4],9.92 µM (active)
NNC(=S)NN,outcome,[3],inactive
same,outcome,[4],inactive
O=C(OC1CCCCC1)c1ccccc1C(=O)OC1CCCCC1,outcome,[3],inactive
same,outcome,[4],inactive
same,AC50,[8],2.24 µM (active)
same,AC50,[5],2.11 µM (active)
same,AC50,[6],0.549 µM (active)
same,outcome,[9],inactive
ClC(Cl)=C(Cl)C(Cl)=C(Cl)Cl,outcome,[8],inactive
same,outcome,[5],inactive
same,outcome,[6],inactive
same,outcome,[9],inactive
CCC1(c2ccc(N)cc2)CCC(=O)NC1=O (stereo not drawn),outcome,[8],inactive
same,outcome,[5],inactive
same,outcome,[6],inactive
same,outcome,[7],inactive
same,outcome,[9],inactive
Fc1ccc(C2(Cn3cncn3)OC2c2ccccc2Cl)cc1 (stereo not drawn),outcome,[3],inactive
same,outcome,[4],inactive
CC(C)(c1ccc(OCC2CO2)cc1)c1ccc(OCC2CO2)cc1 (stereo not drawn),outcome,[3],inactive
same,outcome,[4],inactive
CC(C)c1cccc(C(C)C)c1O,outcome,[3],inactive
same,outcome,[4],inactive
O=[N+]([O-])c1ccc(O)c([N+](=O)[O-])c1,outcome,[3],inactive
same,outcome,[4],inactive
CCOP(=S)(OCC)Oc1nc(Cl)c(Cl)cc1Cl,outcome,[3],inactive
same,outcome,[4],inactive
CCCCCCCCSC(=O)Oc1cc(Cl)nnc1-c1ccccc1,outcome,[3],inactive
same,outcome,[4],inactive
CCC[CH2][Sn]([CH2]CCC)([CH2]CCC)[O]C(=O)c1ccccc1,AC50,[3],1.4 µM (active)
same,AC50,[4],9.05 µM (active)
Clc1ccc(COC(Cn2ccnc2)c2ccc(Cl)cc2Cl)cc1 (stereo not drawn),AC50,[3],11.7 µM (active)
same,AC50,[4],72.6 µM (active)
